From the supplement of paper PMC11732987, “Enantioselective OTUD7B fragment discovery through chemoproteomics screening and high-throughput optimisation” (Communications Chemistry, 2025)

Assays:
Experiment in all cases: log2 ratio of Biotin-Ahx-Ub-VS probe labelling (fragment/DMSO); higher = less target engagement (more negative = stronger competition), active = hit call of the paper (q ≤ 0.05, log2 ratio ≤ -1)
Conditions in all cases: compound concentration: 200 uM; treatment time: 3 h
USP42 = biological target: T1, USP42 (UniProt Q9H9J4)
T1 sequence (whole entry): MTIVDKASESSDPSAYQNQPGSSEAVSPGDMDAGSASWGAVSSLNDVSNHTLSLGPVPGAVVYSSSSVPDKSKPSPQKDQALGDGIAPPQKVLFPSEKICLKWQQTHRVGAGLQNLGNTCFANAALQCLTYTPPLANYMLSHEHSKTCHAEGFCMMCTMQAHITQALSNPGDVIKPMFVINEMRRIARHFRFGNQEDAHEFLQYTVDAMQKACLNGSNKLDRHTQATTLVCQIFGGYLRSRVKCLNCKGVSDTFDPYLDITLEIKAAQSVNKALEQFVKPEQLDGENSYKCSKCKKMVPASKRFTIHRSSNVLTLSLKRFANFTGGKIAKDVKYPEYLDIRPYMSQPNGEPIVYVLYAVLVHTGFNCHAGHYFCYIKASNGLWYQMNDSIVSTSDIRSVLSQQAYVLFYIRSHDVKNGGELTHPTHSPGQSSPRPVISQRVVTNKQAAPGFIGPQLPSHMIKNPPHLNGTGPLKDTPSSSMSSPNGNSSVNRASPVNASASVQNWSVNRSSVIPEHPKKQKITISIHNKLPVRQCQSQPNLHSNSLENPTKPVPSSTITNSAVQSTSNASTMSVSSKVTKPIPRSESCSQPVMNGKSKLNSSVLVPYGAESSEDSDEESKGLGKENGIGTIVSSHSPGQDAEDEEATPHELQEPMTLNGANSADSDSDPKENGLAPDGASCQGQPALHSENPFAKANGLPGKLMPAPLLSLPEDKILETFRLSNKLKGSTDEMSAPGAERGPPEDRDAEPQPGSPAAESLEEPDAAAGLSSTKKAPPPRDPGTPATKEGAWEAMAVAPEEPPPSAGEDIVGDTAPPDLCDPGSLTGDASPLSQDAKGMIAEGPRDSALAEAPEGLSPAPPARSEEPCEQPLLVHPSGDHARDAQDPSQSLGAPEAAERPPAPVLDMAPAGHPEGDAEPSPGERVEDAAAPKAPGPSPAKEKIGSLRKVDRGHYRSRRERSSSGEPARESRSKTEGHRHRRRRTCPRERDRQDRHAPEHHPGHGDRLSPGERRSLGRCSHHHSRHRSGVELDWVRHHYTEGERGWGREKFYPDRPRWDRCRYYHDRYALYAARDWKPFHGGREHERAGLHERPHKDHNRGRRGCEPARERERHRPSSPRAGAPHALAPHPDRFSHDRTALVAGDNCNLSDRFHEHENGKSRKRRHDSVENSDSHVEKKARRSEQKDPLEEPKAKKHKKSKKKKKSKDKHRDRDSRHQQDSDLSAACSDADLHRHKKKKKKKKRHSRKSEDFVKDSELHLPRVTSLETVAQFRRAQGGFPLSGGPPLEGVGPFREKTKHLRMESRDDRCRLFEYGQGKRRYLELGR
Procedure, shortened: (§1)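 HEK293T lysate, 495 µg per sample in Tris/CHAPS/IGEPAL buffer with protease inhibitors, was treated in triplicate with fragment at 200 µM or vehicle for 3 h and then with Biotin-Ahx-Ub-VS at 0.5 µM final for 1 h. Labelled DUBs were NeutrAvidin-enriched, digested with LysC and trypsin, and run by diaPASEF LC-MS/MS. Spectronaut label-free quantities were global-median-normalised, and values are average log2 fragment/vehicle ratios by unpaired t-test on proteins with ≥2 unique peptides.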

USP46 = USP46 (UniProt P62068)
USP46, sequence (P62068 whole entry): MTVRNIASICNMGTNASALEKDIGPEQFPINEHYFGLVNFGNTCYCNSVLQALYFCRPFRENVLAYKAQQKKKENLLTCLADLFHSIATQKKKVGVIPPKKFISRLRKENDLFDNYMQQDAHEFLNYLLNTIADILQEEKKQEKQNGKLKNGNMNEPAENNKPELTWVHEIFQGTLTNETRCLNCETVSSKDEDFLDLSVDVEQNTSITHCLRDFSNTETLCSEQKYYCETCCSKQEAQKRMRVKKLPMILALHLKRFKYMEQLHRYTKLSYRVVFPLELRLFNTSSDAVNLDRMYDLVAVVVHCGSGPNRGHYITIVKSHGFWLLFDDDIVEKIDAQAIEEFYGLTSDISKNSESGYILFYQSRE
Procedure, shortened: as §1

USP47 = biological target: T2, USP47 (UniProt Q96K76)
T2 sequence (whole entry): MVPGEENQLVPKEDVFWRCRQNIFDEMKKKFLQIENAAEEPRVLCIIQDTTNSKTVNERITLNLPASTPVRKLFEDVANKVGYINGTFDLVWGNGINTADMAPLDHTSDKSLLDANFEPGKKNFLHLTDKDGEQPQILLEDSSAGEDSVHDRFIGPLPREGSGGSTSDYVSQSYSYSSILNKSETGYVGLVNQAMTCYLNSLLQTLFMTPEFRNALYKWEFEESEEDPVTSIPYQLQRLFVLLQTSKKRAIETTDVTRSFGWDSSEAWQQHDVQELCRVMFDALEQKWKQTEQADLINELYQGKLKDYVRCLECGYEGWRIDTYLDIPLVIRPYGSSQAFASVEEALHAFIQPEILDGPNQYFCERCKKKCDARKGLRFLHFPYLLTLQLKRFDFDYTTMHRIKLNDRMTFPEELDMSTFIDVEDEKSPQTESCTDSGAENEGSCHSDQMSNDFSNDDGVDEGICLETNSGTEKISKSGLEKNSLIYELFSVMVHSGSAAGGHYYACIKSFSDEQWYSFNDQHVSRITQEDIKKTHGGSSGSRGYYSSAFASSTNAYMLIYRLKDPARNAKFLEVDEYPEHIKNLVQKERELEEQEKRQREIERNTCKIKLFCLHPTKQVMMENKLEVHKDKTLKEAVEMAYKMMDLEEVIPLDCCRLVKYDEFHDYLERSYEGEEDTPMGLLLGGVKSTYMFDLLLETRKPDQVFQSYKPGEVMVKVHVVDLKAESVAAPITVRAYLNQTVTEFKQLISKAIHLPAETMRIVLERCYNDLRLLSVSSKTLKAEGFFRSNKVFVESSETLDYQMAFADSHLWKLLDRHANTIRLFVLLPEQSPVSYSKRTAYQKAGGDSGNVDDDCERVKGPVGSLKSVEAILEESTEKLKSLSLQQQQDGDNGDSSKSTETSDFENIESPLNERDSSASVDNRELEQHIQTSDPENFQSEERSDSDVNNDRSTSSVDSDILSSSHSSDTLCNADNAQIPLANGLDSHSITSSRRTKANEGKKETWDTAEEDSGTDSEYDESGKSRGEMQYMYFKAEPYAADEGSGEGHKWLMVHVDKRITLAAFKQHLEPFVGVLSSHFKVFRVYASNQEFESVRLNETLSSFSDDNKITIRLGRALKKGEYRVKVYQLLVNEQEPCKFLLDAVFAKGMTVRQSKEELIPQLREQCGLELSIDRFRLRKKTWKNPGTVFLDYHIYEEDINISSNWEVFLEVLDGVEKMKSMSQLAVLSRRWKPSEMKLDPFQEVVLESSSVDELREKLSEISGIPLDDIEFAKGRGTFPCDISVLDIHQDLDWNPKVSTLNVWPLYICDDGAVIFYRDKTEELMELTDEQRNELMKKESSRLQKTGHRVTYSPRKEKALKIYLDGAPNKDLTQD
Procedure, shortened: as §1

USP48 = biological target: T3, USP48 (UniProt Q86UV5)
T3 sequence (whole entry): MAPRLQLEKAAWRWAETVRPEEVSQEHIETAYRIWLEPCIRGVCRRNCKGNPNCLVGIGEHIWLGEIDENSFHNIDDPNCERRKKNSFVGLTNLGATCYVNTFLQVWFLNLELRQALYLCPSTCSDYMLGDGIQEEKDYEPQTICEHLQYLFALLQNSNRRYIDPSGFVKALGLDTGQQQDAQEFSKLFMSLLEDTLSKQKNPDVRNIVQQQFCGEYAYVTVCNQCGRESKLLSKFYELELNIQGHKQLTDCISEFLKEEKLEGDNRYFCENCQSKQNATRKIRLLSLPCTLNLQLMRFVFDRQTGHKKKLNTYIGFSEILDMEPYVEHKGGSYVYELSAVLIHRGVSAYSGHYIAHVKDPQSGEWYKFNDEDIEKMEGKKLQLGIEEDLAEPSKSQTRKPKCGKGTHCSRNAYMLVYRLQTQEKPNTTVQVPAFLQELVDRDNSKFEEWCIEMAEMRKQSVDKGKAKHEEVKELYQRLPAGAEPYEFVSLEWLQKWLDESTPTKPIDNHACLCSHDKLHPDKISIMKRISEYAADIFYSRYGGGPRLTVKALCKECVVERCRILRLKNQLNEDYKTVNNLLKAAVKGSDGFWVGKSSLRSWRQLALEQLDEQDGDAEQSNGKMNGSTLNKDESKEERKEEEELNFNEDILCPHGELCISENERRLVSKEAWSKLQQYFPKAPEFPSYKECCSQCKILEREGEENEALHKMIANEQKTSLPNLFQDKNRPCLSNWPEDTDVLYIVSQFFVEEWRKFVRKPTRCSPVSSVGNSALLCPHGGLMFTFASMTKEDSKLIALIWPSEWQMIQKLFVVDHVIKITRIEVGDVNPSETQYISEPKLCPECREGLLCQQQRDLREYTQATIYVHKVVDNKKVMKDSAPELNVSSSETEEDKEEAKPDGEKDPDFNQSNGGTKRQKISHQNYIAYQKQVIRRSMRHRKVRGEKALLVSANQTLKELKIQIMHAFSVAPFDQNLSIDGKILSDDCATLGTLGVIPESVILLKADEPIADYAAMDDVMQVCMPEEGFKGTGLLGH
Procedure, shortened: as §1

USP5 = biological target: T4, USP5 (UniProt P45974)
T4 sequence (whole entry): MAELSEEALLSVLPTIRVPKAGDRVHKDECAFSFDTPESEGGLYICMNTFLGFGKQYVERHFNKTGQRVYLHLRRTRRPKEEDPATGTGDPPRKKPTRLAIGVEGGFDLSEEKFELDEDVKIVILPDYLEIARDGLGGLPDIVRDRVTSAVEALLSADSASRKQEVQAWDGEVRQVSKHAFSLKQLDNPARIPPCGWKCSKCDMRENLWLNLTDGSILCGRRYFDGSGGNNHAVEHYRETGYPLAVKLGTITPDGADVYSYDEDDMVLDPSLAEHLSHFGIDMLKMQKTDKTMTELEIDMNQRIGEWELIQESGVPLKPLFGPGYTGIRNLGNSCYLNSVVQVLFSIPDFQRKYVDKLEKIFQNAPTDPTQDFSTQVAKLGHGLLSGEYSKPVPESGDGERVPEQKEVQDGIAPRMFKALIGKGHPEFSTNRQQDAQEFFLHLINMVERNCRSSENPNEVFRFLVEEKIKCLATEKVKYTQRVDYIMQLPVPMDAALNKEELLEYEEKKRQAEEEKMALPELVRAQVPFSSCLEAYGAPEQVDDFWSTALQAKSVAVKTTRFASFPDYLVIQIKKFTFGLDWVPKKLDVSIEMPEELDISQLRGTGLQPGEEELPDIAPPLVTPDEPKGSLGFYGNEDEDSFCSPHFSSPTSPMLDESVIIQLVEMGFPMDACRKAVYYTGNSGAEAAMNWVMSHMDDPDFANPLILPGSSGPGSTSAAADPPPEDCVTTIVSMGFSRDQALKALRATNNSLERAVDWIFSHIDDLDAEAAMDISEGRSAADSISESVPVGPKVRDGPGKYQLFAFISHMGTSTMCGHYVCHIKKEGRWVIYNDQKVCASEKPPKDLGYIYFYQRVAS
Procedure, shortened: as §1

USP54 = USP54 (UniProt Q70EL1)
USP54, sequence (Q70EL1 whole entry): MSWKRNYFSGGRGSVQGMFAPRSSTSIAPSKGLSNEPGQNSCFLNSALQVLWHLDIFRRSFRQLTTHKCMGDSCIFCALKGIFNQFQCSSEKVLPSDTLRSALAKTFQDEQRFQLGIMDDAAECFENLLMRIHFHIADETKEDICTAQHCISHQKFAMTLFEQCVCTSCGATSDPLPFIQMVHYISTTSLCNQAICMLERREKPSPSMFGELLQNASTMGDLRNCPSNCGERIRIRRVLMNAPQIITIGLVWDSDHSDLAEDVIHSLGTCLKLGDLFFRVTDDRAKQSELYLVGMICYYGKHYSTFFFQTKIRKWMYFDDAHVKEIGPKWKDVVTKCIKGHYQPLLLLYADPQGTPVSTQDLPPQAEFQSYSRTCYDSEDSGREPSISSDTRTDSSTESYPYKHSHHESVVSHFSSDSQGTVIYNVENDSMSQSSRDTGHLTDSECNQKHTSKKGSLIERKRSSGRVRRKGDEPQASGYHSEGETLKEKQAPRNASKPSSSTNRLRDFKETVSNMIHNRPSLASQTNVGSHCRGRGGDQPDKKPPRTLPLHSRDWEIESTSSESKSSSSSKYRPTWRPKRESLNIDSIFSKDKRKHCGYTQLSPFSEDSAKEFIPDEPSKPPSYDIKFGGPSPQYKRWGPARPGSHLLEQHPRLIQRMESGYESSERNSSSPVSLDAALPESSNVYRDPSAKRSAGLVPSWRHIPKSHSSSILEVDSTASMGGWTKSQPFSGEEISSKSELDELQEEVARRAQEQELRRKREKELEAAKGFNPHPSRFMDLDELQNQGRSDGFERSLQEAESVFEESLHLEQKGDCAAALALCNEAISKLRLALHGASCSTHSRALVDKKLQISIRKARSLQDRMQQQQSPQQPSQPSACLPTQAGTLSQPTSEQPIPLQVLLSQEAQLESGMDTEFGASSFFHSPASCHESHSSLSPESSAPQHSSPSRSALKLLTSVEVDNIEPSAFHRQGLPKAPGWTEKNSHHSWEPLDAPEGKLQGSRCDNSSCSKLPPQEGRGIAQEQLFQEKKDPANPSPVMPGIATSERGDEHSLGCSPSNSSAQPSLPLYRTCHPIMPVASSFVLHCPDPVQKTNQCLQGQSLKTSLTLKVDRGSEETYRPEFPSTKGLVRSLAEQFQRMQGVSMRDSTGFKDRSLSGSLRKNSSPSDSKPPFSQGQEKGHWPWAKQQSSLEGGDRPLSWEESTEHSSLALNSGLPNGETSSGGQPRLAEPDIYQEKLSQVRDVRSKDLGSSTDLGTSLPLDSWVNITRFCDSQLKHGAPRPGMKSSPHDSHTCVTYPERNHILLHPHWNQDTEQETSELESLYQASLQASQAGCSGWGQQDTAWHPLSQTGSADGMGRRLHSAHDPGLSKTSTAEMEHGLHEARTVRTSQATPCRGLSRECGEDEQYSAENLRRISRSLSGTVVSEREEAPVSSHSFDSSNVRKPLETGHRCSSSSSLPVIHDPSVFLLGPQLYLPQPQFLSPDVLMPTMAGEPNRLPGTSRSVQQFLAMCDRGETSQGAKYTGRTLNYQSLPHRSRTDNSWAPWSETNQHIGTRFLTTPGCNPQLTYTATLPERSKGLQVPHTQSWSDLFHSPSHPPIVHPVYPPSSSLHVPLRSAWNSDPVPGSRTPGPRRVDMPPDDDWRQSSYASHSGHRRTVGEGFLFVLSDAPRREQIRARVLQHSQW
Procedure, shortened: as §1

USP7 = USP7 (UniProt Q93009)
USP7, sequence (Q93009 whole entry, looked up): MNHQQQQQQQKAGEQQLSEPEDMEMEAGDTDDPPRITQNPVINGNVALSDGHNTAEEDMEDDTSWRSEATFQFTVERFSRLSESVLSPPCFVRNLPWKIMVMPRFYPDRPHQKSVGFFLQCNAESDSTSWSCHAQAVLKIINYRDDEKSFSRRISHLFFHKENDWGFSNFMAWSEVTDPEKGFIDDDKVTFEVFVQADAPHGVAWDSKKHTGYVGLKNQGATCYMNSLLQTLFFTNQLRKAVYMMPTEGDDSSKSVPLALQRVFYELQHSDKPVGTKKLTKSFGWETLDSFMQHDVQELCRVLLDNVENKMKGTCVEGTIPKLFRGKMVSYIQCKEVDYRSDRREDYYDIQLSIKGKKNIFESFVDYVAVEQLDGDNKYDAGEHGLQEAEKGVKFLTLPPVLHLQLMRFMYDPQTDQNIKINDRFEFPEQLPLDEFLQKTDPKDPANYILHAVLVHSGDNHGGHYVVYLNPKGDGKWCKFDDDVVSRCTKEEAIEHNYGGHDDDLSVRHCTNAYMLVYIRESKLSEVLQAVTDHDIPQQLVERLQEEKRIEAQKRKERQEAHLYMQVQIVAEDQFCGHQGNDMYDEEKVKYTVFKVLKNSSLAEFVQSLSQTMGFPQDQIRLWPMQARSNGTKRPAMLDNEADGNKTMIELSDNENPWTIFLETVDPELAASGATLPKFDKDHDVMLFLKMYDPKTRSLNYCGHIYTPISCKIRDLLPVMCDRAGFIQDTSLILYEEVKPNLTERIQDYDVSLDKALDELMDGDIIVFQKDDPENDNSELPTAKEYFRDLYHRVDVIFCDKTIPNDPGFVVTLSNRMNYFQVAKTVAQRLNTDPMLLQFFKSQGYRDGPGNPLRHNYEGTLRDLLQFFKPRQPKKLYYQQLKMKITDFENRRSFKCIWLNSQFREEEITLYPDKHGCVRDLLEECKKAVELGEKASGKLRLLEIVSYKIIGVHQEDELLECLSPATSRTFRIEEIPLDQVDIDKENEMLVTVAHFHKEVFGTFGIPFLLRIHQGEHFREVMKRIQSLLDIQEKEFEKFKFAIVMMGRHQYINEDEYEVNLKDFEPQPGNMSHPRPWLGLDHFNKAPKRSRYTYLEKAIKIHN
Procedure, shortened: as §1

USP8 = biological target: T5, USP8 (UniProt P40818)
T5 sequence (whole entry): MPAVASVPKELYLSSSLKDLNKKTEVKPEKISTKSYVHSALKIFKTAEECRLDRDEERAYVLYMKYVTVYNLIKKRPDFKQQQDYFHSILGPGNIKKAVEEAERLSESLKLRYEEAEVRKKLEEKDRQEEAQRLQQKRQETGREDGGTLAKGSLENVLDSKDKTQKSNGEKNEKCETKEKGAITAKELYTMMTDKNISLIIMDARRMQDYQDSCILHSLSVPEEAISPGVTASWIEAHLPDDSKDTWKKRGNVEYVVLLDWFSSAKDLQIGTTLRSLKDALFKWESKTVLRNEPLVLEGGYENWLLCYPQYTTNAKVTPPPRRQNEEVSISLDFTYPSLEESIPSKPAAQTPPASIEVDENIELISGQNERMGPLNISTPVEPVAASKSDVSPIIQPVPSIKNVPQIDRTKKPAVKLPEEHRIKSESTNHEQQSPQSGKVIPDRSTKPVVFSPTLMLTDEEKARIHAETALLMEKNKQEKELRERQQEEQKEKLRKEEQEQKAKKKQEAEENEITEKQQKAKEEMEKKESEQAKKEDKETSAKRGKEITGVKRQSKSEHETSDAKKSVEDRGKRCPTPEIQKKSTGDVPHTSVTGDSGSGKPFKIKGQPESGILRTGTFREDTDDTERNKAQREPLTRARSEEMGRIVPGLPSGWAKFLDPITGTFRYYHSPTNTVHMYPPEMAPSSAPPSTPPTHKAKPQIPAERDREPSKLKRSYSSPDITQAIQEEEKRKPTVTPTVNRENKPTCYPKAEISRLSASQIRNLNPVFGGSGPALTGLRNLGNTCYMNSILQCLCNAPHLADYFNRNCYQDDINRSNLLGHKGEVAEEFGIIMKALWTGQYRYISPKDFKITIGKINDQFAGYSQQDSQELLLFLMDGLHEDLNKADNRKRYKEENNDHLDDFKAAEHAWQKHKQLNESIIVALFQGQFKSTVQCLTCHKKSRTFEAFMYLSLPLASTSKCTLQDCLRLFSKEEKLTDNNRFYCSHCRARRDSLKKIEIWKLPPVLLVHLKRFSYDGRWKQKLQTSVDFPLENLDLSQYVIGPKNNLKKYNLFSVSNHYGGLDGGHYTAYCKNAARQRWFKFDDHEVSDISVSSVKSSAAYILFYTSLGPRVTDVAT
Procedure, shortened: as §1

USP9X = USP9X (UniProt Q93008)
Procedure, shortened: as §1

UniProt O00487 = biological target: UniProt O00487
UniProt O00487, sequence (O00487 whole entry): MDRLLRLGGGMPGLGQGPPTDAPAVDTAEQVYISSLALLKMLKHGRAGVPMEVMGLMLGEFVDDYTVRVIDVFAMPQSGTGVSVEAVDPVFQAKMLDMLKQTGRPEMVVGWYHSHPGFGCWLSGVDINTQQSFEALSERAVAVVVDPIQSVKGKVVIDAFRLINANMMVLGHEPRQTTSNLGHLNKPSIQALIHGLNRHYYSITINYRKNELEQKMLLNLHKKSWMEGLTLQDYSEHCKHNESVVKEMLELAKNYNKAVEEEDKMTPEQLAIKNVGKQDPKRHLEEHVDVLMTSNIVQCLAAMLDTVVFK
Procedure, shortened: as §1

Measured: log2 ratio of Biotin-Ahx-Ub-VS probe labelling

Cc1ccc(CNC(=O)CCl)nc1C.Cl
inactive: USP42 0.369 | USP46 0.12 | USP47 0.076 | USP48 -0.13 | USP5 -0.461 | USP54 -0.18 | USP7 -0.299 | USP8 -0.217 | USP9X 0.0101 | UniProt O00487 -0.156
